The source of these data is ChEMBL document CHEMBL1961873, “Compounds: GSK PKIS; Assays: Nanosyn kinase panel” (2012).

As a reminder, the inhibition is the relative decrease from the control value, in per cent.

The test system of test [1] is Proto-oncogene tyrosine-protein kinase receptor Ret (Homo sapiens), P07949 [Y791F]. The note with it: at 1 µM.
Test [2] has as its target Macrophage-stimulating protein receptor (Homo sapiens) (UniProt Q04912). The note with it: at 0.1 µM.
The target is the same in test [3]. The settings on record: at 1 µM.
Test [4] addresses Proto-oncogene tyrosine-protein kinase ROS (Homo sapiens) (UniProt P08922). The settings on record: at 0.1 µM.
Test [5] has the same target. The settings on record: at 1 µM.
The target of test [6] is Proto-oncogene tyrosine-protein kinase Src (Homo sapiens) (UniProt P12931). The note with it: at 0.1 µM.
Proto-oncogene tyrosine-protein kinase Src (Homo sapiens), sequence (P12931 2-536 limits assumed): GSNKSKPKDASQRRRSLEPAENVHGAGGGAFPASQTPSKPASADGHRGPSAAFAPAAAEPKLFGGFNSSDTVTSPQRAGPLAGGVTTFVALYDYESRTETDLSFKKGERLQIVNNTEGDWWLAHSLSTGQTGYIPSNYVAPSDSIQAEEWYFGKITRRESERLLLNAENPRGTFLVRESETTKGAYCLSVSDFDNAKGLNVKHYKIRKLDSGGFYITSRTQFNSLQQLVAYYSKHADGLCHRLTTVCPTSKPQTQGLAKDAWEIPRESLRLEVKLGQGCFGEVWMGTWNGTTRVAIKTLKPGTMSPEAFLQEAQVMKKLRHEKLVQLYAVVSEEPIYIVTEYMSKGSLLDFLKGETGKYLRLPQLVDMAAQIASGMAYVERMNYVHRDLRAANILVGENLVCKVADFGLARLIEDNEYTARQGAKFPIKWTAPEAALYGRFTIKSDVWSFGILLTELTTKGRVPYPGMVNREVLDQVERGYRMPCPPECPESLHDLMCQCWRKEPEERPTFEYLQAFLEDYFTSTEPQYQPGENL
For test [7] the target is unchanged. The settings on record: at 1 µM.
Test [8] addresses Tyrosine-protein kinase Srms (Homo sapiens) (UniProt Q9H3Y6). The settings on record: at 0.1 µM.
Test [9] has the same target. The note with it: at 1 µM.
Test [10] deals with Tyrosine-protein kinase SYK (Homo sapiens) (UniProt P43405). The settings on record: at 0.1 µM.
Test [11] shares this target. The note with it: at 1 µM.
Test [12] has as its target T1, Tyrosine-protein kinase Tec (Homo sapiens) (UniProt P42680).
T1 sequence (whole entry): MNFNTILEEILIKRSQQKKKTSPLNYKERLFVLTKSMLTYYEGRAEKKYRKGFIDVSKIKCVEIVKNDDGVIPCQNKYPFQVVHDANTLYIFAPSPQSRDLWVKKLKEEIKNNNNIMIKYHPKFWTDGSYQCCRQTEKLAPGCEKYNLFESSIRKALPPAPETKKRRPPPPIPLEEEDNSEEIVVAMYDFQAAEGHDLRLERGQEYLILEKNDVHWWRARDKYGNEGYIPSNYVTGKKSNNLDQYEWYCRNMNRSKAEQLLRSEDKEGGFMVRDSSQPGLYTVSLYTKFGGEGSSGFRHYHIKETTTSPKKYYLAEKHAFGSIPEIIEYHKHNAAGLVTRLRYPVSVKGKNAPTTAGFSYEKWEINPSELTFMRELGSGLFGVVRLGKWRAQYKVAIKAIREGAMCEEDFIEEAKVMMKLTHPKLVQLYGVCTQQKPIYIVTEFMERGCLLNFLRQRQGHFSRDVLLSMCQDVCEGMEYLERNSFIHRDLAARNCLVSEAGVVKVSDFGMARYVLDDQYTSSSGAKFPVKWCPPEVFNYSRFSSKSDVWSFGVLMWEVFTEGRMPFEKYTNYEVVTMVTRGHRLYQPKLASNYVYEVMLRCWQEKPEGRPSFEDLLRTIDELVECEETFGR
The settings on record: at 0.1 µM.

For test [13], the target named is T1, Tyrosine-protein kinase Tec (Homo sapiens). The settings on record: at 1 µM.
For test [14], the target named is Angiopoietin-1 receptor (Homo sapiens) (UniProt Q02763). The settings on record: at 0.1 µM.
Angiopoietin-1 receptor (Homo sapiens), sequence (Q02763 whole entry): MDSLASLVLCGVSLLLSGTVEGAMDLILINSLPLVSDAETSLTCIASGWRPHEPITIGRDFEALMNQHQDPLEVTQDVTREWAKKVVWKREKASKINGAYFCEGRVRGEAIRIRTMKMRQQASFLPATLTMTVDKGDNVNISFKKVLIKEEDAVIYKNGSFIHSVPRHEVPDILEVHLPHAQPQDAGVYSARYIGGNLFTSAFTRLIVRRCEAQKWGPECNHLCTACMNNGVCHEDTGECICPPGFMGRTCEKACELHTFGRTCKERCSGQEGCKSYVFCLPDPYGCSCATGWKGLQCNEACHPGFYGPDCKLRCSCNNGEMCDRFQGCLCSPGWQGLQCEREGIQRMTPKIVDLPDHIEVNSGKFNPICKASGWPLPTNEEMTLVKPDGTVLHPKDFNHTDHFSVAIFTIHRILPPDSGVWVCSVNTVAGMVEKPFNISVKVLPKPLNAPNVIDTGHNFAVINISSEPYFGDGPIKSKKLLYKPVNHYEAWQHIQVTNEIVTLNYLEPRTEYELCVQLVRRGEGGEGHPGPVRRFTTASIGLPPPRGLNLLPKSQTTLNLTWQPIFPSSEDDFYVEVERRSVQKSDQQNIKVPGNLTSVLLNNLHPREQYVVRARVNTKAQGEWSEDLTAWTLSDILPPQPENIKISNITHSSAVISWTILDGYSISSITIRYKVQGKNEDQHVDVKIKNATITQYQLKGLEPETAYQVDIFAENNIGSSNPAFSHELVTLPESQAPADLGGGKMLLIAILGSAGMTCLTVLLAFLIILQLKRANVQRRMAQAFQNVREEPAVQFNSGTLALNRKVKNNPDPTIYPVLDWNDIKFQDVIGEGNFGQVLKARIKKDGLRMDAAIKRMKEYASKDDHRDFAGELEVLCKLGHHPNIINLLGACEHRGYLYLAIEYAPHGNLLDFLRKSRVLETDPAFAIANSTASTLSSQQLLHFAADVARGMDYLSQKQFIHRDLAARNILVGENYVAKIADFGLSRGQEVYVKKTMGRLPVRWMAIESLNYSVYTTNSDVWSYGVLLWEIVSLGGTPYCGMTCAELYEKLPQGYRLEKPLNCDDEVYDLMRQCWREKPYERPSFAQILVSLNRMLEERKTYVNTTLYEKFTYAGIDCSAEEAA
For test [15] the target is unchanged. The note with it: at 1 µM.
The target in test [16] is T2, Non-receptor tyrosine-protein kinase TNK1 (Homo sapiens) (UniProt Q13470).
T2 sequence (whole entry): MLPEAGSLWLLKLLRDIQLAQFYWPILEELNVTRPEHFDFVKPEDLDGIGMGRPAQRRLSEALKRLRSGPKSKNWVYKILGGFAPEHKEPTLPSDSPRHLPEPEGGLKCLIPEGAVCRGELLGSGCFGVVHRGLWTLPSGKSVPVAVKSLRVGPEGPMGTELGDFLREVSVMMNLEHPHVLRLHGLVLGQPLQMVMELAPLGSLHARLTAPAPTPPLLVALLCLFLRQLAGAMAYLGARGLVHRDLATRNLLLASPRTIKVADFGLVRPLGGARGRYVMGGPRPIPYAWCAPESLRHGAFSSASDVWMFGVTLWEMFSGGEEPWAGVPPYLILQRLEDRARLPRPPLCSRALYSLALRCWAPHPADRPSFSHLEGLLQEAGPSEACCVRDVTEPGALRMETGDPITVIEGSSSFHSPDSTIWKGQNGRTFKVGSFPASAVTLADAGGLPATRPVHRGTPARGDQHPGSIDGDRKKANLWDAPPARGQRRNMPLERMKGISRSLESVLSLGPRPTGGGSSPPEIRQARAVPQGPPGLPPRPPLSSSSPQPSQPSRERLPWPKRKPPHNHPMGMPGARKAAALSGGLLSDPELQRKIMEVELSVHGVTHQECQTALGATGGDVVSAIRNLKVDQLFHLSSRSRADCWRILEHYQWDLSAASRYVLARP
The note with it: at 0.1 µM.

The target of test [17] is T2, Non-receptor tyrosine-protein kinase TNK1 (Homo sapiens). The note with it: at 1 µM.
Test [18] deals with Activated CDC42 kinase 1 (Homo sapiens) (UniProt Q07912). The settings on record: at 0.1 µM.
Activated CDC42 kinase 1 (Homo sapiens), sequence (Q07912 whole entry, looked up): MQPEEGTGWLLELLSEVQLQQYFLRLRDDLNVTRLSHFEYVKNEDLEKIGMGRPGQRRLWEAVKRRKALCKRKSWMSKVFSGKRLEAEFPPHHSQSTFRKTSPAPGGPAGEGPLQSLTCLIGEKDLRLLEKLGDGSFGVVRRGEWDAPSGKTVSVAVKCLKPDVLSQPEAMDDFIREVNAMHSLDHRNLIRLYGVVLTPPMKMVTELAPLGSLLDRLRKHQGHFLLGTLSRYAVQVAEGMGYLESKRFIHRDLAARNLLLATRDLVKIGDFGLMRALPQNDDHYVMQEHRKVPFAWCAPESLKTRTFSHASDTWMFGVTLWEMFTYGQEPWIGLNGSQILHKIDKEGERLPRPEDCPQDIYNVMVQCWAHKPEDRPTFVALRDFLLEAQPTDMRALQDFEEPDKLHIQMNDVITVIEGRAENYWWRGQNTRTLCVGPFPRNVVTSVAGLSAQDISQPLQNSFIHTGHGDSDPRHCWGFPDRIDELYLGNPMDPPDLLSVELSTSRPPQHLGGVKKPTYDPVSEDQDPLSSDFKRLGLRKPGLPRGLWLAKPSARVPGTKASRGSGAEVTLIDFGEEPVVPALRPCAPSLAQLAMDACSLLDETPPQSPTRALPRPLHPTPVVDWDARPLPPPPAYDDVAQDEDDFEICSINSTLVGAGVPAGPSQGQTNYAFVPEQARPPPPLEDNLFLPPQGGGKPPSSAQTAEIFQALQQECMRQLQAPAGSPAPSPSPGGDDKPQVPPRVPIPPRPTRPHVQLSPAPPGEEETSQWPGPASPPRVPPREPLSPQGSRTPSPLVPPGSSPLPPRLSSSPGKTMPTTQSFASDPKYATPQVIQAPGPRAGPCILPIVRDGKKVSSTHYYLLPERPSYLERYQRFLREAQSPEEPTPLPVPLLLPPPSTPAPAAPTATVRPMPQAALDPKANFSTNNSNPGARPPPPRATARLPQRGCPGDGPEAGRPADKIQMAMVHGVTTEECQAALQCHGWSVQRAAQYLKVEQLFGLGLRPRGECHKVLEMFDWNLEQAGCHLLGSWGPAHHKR
Test [19] has the same target. The settings on record: at 1 µM.
The target of test [20] is High affinity nerve growth factor receptor (Homo sapiens) (UniProt P04629). The note with it: at 0.1 µM.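 Further: each value is a mean of replicate percent inhibition readings against TRKA kinase.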

SMILES strings stand for the structures.

Macrophage-stimulating protein receptor (Homo sapiens), sequence (Q04912 25-304 limits assumed): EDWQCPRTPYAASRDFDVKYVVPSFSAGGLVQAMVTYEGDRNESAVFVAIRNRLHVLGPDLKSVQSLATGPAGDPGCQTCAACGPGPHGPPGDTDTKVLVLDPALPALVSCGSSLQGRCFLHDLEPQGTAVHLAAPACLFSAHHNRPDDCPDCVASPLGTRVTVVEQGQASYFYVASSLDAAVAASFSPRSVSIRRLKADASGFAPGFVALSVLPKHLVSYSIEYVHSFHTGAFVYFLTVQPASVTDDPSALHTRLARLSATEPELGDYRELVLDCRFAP
Macrophage-stimulating protein receptor (Homo sapiens), sequence (Q04912 310-1400 limits assumed): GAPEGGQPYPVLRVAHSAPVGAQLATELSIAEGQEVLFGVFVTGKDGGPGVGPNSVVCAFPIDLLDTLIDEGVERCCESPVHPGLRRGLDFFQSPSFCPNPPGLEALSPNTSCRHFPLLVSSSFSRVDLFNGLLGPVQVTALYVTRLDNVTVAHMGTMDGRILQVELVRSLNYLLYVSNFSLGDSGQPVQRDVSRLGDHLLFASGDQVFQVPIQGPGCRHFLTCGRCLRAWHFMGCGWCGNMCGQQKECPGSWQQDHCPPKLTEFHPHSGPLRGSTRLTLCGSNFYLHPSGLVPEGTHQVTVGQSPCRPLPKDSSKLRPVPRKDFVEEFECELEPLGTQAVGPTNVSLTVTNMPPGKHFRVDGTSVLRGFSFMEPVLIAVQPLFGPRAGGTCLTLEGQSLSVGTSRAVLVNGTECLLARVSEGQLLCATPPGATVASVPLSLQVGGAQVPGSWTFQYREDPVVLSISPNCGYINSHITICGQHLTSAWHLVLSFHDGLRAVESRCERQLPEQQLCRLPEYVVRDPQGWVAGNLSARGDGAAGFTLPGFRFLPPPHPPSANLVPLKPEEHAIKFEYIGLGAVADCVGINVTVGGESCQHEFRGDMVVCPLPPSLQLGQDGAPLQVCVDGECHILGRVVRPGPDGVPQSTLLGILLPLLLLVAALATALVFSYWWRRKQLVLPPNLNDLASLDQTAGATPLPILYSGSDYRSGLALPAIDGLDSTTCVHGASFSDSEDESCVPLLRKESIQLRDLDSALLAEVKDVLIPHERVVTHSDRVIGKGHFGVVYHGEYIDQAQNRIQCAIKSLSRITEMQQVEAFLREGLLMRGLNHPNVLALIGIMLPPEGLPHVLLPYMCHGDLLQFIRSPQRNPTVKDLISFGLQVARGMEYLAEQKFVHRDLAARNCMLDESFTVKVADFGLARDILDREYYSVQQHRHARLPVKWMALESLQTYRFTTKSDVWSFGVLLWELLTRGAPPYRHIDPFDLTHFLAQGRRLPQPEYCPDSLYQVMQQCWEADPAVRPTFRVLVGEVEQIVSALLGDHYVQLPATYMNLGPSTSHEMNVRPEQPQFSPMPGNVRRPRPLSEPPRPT
Tyrosine-protein kinase Srms (Homo sapiens), sequence (Q9H3Y6 whole entry): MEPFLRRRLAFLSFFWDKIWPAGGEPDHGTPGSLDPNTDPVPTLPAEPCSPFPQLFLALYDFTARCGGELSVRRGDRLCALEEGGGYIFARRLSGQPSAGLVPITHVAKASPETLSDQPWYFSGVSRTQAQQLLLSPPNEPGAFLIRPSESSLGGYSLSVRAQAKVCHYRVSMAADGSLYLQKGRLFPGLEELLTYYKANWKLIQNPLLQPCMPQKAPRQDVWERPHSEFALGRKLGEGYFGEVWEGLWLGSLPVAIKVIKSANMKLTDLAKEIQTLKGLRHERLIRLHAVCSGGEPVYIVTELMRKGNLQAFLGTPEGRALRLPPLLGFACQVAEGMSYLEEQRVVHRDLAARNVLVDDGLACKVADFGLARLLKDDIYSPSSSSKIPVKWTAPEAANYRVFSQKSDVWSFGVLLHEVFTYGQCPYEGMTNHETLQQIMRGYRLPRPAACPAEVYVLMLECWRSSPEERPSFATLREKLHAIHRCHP

Turning to `CC(C)c1ccc(-c2cc(-c3c[nH]nc3-c3ccccn3)ccn2)cc1`, the inhibition is 4.31% in [1]; -5.99% in [2]; 3.62% in [3]; 2.06% in [4]; 1.81% in [5]; 1.53% in [6]. Also, the inhibition is 0.23% in test [7]; 0.28% in [8]; -0.57% in [9]; 2.53% in [10]; 1.09% in [11]; 2.3% in test [12]. Besides, the inhibition was 2.11% in test [13]; 4.71% in [14]; 6.64% in [15]; 0.85% in test [16]; -0.32% in test [17]; 0.23% in [18]. The inhibition in [19] was found to be 0.19%; in [20] it was 0.99%.
Consider `COc1cc2c(cc1Nc1nc(Nc3cccc(F)c3C(N)=O)c3cc[nH]c3n1)N(C(=O)CN1CCN(C(C)C)CC1)CC2`, for which the inhibition in test [1] is 6.08%; in [2], -1.39%; in test [3], -1.15%; in test [4], 31.6%; in test [5] it was 73.7%; in test [6], 4.53%. In addition, the inhibition was 11.8% in test [7]; -1.09% in test [8]; 0.82% in [9]; 3.25% in [10]; 3.08% in test [11]; 5.26% in test [12]. Further, the inhibition in test [13] turned out to be 1.94%; in [14], 4.46%; in test [15], 2.66%; in [16] it was 3.48%; in test [17], 22.4%; in [18], 1.09%. Further, the inhibition in test [19] amounted to 5.91%; in test [20] it was 1.48%.
On to `CNC(=O)c1cncc(/C=C/c2ccccc2C)c1`, for which the inhibition amounted to 12.3% in [1]; 1.43% in [2]; 5.25% in test [3]; 4.35% in test [4]; 5.86% in [5]; 8.47% in test [6]. The inhibition in [7] is 13.7%; in test [8] it was 1.18%; in test [9], 0.97%; in test [10], -0.75%; in [11] it was -0.24%; in test [12], 6.1%. Also, the inhibition was 16.4% in [13]; 1.59% in test [14]; -0.24% in [15]; 3.86% in test [16]; 20.7% in test [17]; 1.54% in test [18]. Also, the inhibition in [19] stood at 8.09%; in [20] it was 3.97%.
On to `NS(=O)(=O)c1ccc(N/N=C2\C(=O)Nc3ccc(C(=O)NCc4ccncc4)cc32)cc1`, for which the inhibition was 51.9% in [1]; 1.31% in test [2]; 7.54% in test [3]; 3.91% in [4]; 4.83% in [5]; 2.77% in test [6]. The inhibition is 29.2% in test [7]; 0.62% in test [8]; 1.01% in [9]; -2.4% in [10]; -2.54% in test [11]; 3.82% in test [12]. For the same compound, the inhibition was 7.13% in [13]; -0.94% in test [14]; 1.16% in [15]; 3.58% in [16]; 17.5% in test [17]; 0.57% in test [18]. In addition, the inhibition amounted to 2.58% in [19] and 4.11% in [20].
As for `CC1=C(C(=O)Nc2ccc3[nH]ncc3c2)C(c2ccc(F)cc2)N=C(c2ccc(C(F)(F)F)nc2)N1` (stereo not given), the inhibition in [1] is 43%; in test [2], 7.5%; in test [3] it was 5.38%; in test [4], 4.98%; in test [5], 14.9%; in test [6], -1.49%. The inhibition in [7] turned out to be 9.03%; in test [8], 1.74%; in test [9] it was 1.21%; in test [10], 3.11%; in test [11] it was 0.81%; in [12] it was 3.03%. For the same compound, the inhibition in test [13] amounted to 7.4%; in test [14] it was 2.65%; in test [15] it was 2.49%; in test [16], 1.86%; in test [17], 7.12%; in test [18] it was 1.17%. Moreover, the inhibition stood at 1.16% in [19] and 4.01% in test [20].
In the case of `COc1ccc2ncn(-c3cc(O[C@H](C)c4ccccc4C(F)(F)F)c(C(N)=O)s3)c2c1`, the inhibition in test [1] was 4.51%; in test [2], -2.2%; in test [3] it was 0.45%; in test [4], 2.67%; in [5], 3.29%; in [6], -2.12%. The inhibition was -0.06% in [7]; 3.94% in test [8]; 1.04% in test [9]; -1.01% in [10]; 0.76% in [11]; 1.04% in [12]. Moreover, the inhibition is -0.18% in [13]; 1.94% in test [14]; 4.83% in test [15]; 1.54% in test [16]; 19.8% in test [17]; 0.19% in [18]. Further, the figures for the inhibition in test [19] and in [20] were 2.86% and -0.31%, respectively.
Take `COC(=O)Nc1nc2ccc(Oc3ccc(NC(=O)Nc4cc(C(F)(F)F)ccc4F)cc3)cc2s1`: the inhibition amounted to 83.2% in [1]; 1.92% in [2]; 1.28% in test [3]; 1.61% in test [4]; 7.35% in test [5]; 0.46% in [6]. Besides, the inhibition in test [7] was 26.9%; in [8] it was 0.28%; in test [9], -0.86%; in test [10], 0.09%; in test [11] it was 0.26%; in test [12], 1.25%. The inhibition was -0.83% in test [13]; 50.8% in [14]; 78% in [15]; 11.5% in test [16]; 27.2% in [17]; 0.46% in test [18]. Further, the inhibition was determined as 1.35% in test [19] and 24.2% in test [20].
